Assay results taken from the supplement of paper PMC3334620.
Over roughly 33,000 sequences, “E-score (-0.5 to 0.5)” has its median near -0.016; the highest 2% begin near 0.32. The sample holds the highest values, similar sequences and a random draw of the others, so the mix is not that of the screen.

What follows are sequences tested against T1, Stp1 (UniProt B3LFK1) (assay: PBM E-score (8-mer binding enrichment) (E-score (-0.5 to 0.5)); higher = stronger / more preferred TF binding). Conditions: protein concentration: 200 nM; construct: GST-full length.
T1 sequence: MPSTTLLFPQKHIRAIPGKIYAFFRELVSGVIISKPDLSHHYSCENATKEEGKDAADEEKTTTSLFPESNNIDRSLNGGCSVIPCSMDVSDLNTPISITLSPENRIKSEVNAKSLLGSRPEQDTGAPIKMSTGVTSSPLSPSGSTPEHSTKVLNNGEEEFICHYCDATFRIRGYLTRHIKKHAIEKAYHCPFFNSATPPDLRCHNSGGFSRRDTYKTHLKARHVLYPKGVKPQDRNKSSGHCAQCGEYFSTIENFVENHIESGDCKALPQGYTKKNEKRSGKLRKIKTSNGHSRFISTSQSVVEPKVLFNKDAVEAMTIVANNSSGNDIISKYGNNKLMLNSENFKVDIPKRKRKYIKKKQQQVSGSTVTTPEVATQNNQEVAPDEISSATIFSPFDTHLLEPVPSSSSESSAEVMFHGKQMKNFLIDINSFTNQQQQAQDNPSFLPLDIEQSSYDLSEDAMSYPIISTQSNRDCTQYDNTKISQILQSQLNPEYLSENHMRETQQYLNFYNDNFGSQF
Outline: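 E-scores (a modified Wilcoxon-Mann-Whitney statistic) were assigned by the Universal PBM Analysis Suite to every ungapped eight-base word pooled with its reverse complement. The input came from universal all-10-mer Agilent arrays made double-stranded by primer extension and probed with GST-tagged yeast transcription factors at about 100-200 nM. Fluorescent anti-GST detected bound protein, and masliner normalised the scans.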

Sequence	PBM E-score
GAGTAGAC	0.0184
GCAGTGCC	0.253
CATCACTC	-0.0239
CATCGCCC	-0.0878
AGGCGTAG	-0.0223
AATTCTGA	0.131
AGGCTTCA	-0.0829
CGTGCGAC	0.0732
AGCGCCAC	0.13
CTCCCCTC	-0.3
CCGCCGGA	0.0267
CTGAAAGC	0.0435
GCTTGCCA	-0.0643
CAACGCCG	0.391
TGAGCGAA	0.0336
CTCTGGCA	-0.203
AGACCGCC	-0.0258
AGGCACTA	0.301
CTCGGCAC	0.3
AGAAGGCG	0.2
GGTGGTTA	0.00324
CCTCTCTA	-0.212
CGCCACAC	0.324
CCAAAGTC	-0.132
CCCGCCGG	-0.213

Sequence	PBM E-score
CCCGTGCA	0.0223
CAAGGTTC	-0.124
TGGCACCA	0.176
AGGCTCAG	-0.0826
CGAGGCTC	0.131
AGACGCCA	0.00574
ATGAGGTG	-0.0679
CCCCGCAC	-0.00823
AAGTGTGC	0.122
AGGACGGC	0.324
GGCACCAC	0.324
CAATAACC	0.0421
ACTTAAAT	0.0505
AATGTAGC	-0.0806
CTCCTGCA	-0.244
GCCATCGA	0.0584
AACAAATT	0.232
AACGGCAT	0.451
AATGCCGT	0.485
AGCCGAGG	0.142
CACGGCCA	0.34
AATGCACC	-0.0414
CCCATGCC	-0.0109
CGATCAAG	-0.0842
AAGCAGGG	-0.156

Sequence	PBM E-score
ATGACTGA	-0.164
GCCTCGAC	0.0115
AAGCGGCG	0.458
GTGCTAAC	-0.0443
ACGACGCA	0.0151
GATTGTCC	-0.0756
CAAAGACG	0.0347
ACGCGCGC	0.289
AACGGGCG	0.154
GAGAGCCC	-0.302
CCCTTATA	-0.15
ATTCTCAA	0.152
CGTGTGGC	0.353
AACGCCGT	0.482
GAGCCGCA	0.448
GGTGGCAC	0.147
AGCCCACT	-0.203
ACCGCCGG	-0.0408
AGATGCCC	0.06
ACACGGGT	0.202
ATGCGGAG	-0.0518
GAAACGGC	0.462
AGTTGATG	-0.0271
AAGTGCCA	0.163
AAGCCGGG	-0.211

Sequence	PBM E-score
ACGCGCCT	0.34
CGCGGCCC	0.349
AACTTGGA	0.0205
TAGCCGCA	0.348
AGTCTGGC	-0.207
AGGCGAAC	0.145
ACGGCGGC	0.445
CGCCGCTC	0.434
GAAGCGGA	-0.0314
GAAGGTAC	-0.11
GGCCACAC	0.0354
CCGCGTCG	0.355
GACCGTAC	-0.0763
GATGGCAC	0.196
ATTCGAAT	0.0494
GAAAACGC	0.119
GCAGTGCA	-0.0796
GCTTGAAC	0.111
ATCAGTTG	0.00725
TTGAACAA	0.0506
AAGCGGAA	0.0259
GAAAGGAC	0.0713
CTTGCGCA	0.223
GGATGTGA	-0.084
GACGGCAA	0.325

Sequence	PBM E-score
ACAGCTCT	-0.306
AAGCCCCT	-0.287
CACCACGA	-0.0238
ATCGGCGC	0.342
GAAGCGCA	-0.0259
ATTGCGCG	0.32
TGCCGCCA	0.229
TATTGCGA	0.165
TGAGATCA	0.0358
ACAGGGTA	-0.125
CAGTCGGG	-0.14
ATGGCACA	0.229
CGTACGCC	0.233
ATTGATTC	0.265
AGGCACCT	0.135
TACGGCAA	0.449
AGCTTCAC	-0.221
AGCGGCCA	-0.114
AAGAGGCG	0.298
GCCCTACA	0.0881
CACGGCGG	0.417
CGGCCGTC	0.16
AAAAGAAG	0.19
AAACGGCG	0.481
ATTACGGG	-0.199

Sequence	PBM E-score
CCACGCGG	0.18
GGGCTAGA	-0.142
AGGCCGTC	-0.0198
GCCGCACC	0.449
CCTGCGCC	0.295
AAGCTGTG	-0.106
GGGCTGAC	-0.134
ACCGCGCC	0.3
ACGGCAAT	0.45
TCCCGTAA	-0.0808
ATCAGGGA	-0.201
GAAAAGCC	0.0718
AAGGCAGA	-0.164
CAAGGCTC	0.0922
GCTACACC	-0.0559
CTCGAAAG	-0.053
AGGGCATA	0.128
GTAGAGTA	0.0935
AGACGGAA	0.106
GCATAGAA	0.133
CGAACAGA	0.0325
GAGGCGAA	0.206
GGCGTTTA	0.337
AATAAATA	0.35
ATGGCGCA	0.0846

Sequence	PBM E-score
AAAAGGCC	0.174
ACGCCTCC	-0.102
CGTATAAA	0.319
GCGGCTCC	0.315
AACTCTAA	-0.00844
CCGCGCGA	0.314
TCCGTGAA	0.0172
ATCCGTCA	-0.0596
CAACCATG	-0.0314
CCCGGCTC	-0.238
CCAGTGCC	0.179
ACGGCATG	0.422
GGGCGAAC	0.0424
GCATGGCA	0.375
AAGCGGGA	-0.095
ACCGCCTC	-0.0359
GATTTAAC	0.148
AAACGGCA	0.467
AACGGGGA	-0.0385
ATTTCCGG	-0.0307
ACGTAGTA	0.103
ATGGAGGC	-0.236
